# According to PubChem BioAssay (NCATS):
# Inconclusive results are not listed. Active and inactive are the calls of the source. The call rests on the fitted dose curve; in most records, active means well fitted cell-killing curve with a large enough effect; inconclusive means small, poorly fitted or top-dose-only effect, or effect the other way; inactive means no such curve, though single readings can be large or run the other way.
# Assay: Quantitative High-Throughput drug screen in 47 multiple myeloma cell lines against the NCATS MIPE library collection: H1112_PLB cell viability assay (AID 1918967; further: nearly all actives have a fitted effect of over 30% in size)
# Conditions: H1112 myeloma cells viability, ATP luminescence, 48 h; series mostly up to 45.8 µM
# Summary of the method: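 Relative luminescence from CellTiter-Glo served as the viability signal, referenced to DMSO-treated (100%) and cell-free medium (0%) controls. Treatment lasted 48 hours at 37C with 500 cells per well.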
# Potency means the concentration at half of the fitted maximal effect.
row,Structure (SMILES),Potency
1,COc1cc2c(cc1OC)[C@@H]1Cc3ccc(OC)c(OC)c3CN1CC2,inactive
2,COc1cc2ncnc(Nc3cc(Br)c(O)c(Br)c3)c2cc1OC,0.0418 µM (active)
3,CN1C(=O)C[C@H](C(=O)N[C@@H](Cc2cnc[nH]2)C(=O)N2CCC[C@@H]2C(N)=O)NC1=O,inactive
4,CC1CNc2c(cccc2S(=O)(=O)N[C@@H](CCCN=C(N)N)C(=O)N2CC[C@@H](C)C[C@@H]2C(=O)O)C1 (some centres undefined),inactive
5,CN(C)CCN(C)C(=O)c1ccc(NC(=O)Nc2ccc(-c3nc(N4CCOCC4)c4ccn(CC(F)(F)F)c4n3)cc2)cc1,3.32 µM (active)
6,CNC(=O)[C@H](Cc1ccccc1)NC(=O)[C@H](CC(C)C)[C@H](CSc1cccs1)C(=O)NO,20.9 µM (active)
7,CNC(=O)c1ccc2c(C(=Nc3cccc(CN(C)C)c3)c3ccccc3)c(O)[nH]c2c1,14.8 µM (active)
8,CCOC(=O)c1c(CSc2ccccc2)n(C)c2cc(Br)c(O)c(CN(C)C)c12,6.62 µM (active)
9,CCC(=C(c1ccc(O)cc1)c1ccc(OCCNC)cc1)c1ccccc1,23.5 µM (active)
10,CCn1c(-c2nonc2N)nc2cncc(CNC3CCNCC3)c21,5.26 µM (active)
11,CCC[C@H](N[C@@H](C)C(=O)N1[C@@H]2CCCC[C@H]2C[C@H]1C(=O)O)C(=O)OCC,inactive
12,C[C@@H](N)c1ccc(C(=O)Nc2ccnc3[nH]ccc23)cc1,23.5 µM (active)
13,Cc1nc(C(=O)NCC(=O)O)c(O)c2ccc(Oc3ccccc3)cc12,inactive
14,COc1ccc2nc3cc(Cl)ccc3c(Nc3cc(CN4CCCC4)c(O)c(CN4CCCC4)c3)c2n1,18.7 µM (active)
